Source: the supplement of paper PMC10723795
± gives the standard deviation of the averaged measurements.

Each compound was assayed on RPE1 (assay: nucleolar normality score relative to DMSO (fraction of DMSO control); RPE1 is a non-cancer human cell line; higher = more normal nucleoli (less nucleolar stress)).
Procedure: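 Selected screen hits were validated in hTERT lines (BJ5TA, CHON-002, RPE1) and cancer lines (DLD1, HCT116). Cells were immunostained for nucleolin and UBF and the nucleolar normality score was measured per field of view, with 4 fields per drug. Scores are normalized to each cell line's own DMSO control. Dose and time are not stated for this panel.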

Row | Structure (SMILES) | nucleolar normality score
1 | CC(C)C[C@H](NC(=O)[C@H](CCc1ccccc1)NC(=O)CN1CCOCC1)C(=O)N[C@@H](Cc1ccccc1)C(=O)N[C@@H](CC(C)C)C(=O)[C@@]1(C)CO1 [Carfilzomib] | 0.501 ± 0.086
2 | CCc1cnn2c(NCc3ccc[n+]([O-])c3)cc(N3CCCC[C@H]3CCO)nc12 [Dinaciclib] | 0.268 ± 0.01
3 | COC[C@H](NC(=O)c1cnc(C)s1)C(=O)N[C@@H](COC)C(=O)N[C@@H](Cc1ccccc1)C(=O)[C@@]1(C)CO1 [Oprozomib] | 0.55 ± 0.037
4 | COc1cccc2c1C(=O)c1c(O)c3c(c(O)c1C2=O)C[C@@](O)(C(=O)CO)C[C@@H]3O[C@H]1C[C@H](N)[C@H](O)[C@H](C)O1 [Doxorubicin] | 0.133 ± 0.011
5 | Cc1cnc(CNC(=O)c2c(=O)c3ccc(N4CCCN(C)CC4)nc3n3c2sc2ccccc23)cn1 | 0.277 ± 0.066
6 | CC(C)c1cc(C(=O)N2Cc3ccc(CN4CCN(C)CC4)cc3C2)c(O)cc1O [Onalespib] | 0.289 ± 0.0093
7 | CC(C)n1nc(-c2ccc3oc(N)nc3c2)c2c(N)ncnc21 [Sapanisertib] | 0.405 ± 0.0078
8 | CC(C)c1c2cc(-c3ccnc(NC4CCC(NC5CCOCC5)CC4)n3)ccc2nn1C (configuration not stated) | 0.462 ± 0.015
9 | CN(C)CCNC(=O)c1cccn2c(=O)c3cc4ccccc4cc3nc12 | 0.0724 ± 0.012
10 | C=CCNC1=C2C[C@@H](C)C[C@H](OC)[C@H](O)[C@@H](C)/C=C(\C)[C@H](OC(N)=O)[C@@H](OC)/C=C\C=C(/C)C(=O)NC(=CC1=O)C2=O | 0.296 ± 0.014
11 | Cc1nc(-c2cn3c(n2)-c2ccc(-c4cnn(C(C)(C)C(N)=O)c4)cc2OCC3)n(C(C)C)n1 [Taselisib] | 0.376 ± 0.0084
12 | CN1CC[C@H](c2c(O)cc(O)c3c(=O)cc(-c4ccccc4Cl)oc23)[C@H](O)C1 [Flavopiridol] | 0.254 ± 0.019
